# Only some compounds are listed: those with a hit (about 2.9% of all), similar ones and a draw of the others.
# TRPML1 agonist – qHTS for Agonists of the Human Mucolipin Transient Receptor Potential 1 (TRPML1). 410,000 tested, 0.12% active. TRPML1-expressing cells, Ca2+ dye fluorescence, FDSS. activation, % (no concentration beside the values). Mucolipin-1 (Homo sapiens), Q9GZU1; in the data active = activation above about 50%; inconclusive = mostly about 30% to 49%
# Target sequence (Q9GZU1 whole entry, looked up): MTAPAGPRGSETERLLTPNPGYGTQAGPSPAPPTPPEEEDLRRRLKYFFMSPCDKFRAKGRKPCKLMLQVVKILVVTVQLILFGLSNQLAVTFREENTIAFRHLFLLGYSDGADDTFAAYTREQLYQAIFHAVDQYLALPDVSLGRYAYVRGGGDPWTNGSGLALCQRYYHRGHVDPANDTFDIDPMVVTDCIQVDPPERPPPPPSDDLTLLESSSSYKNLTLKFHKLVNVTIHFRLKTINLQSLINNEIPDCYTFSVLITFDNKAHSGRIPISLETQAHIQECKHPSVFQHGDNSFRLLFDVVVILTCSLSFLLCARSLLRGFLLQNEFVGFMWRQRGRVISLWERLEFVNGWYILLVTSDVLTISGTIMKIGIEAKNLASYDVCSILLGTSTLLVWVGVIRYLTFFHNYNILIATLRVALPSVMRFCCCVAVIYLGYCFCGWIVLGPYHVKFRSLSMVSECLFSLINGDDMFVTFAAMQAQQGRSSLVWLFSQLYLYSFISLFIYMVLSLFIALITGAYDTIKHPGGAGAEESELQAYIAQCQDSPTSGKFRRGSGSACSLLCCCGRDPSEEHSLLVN
#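 In this qHTS format, compounds were pin-transferred onto Ca8-dye-loaded TRPML1-DL cells induced with Tet overnight, and intracellular Ca2+ fluorescence was recorded kinetically for 110 s after a 10 s baseline. A subsequent 4uM final 54-4 (EC80) addition followed by a second 110 s read served as the antagonist phase.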
# TRPML1 blocker – qHTS for Inhibitors of the Human Mucolipin Transient Receptor Potential 1 (TRPML1). Mucolipin-1 (Homo sapiens), Q9GZU1. 390,000 tested, 0.02% active. activity change, negative = inhibition, % (no concentration beside the values). TRPML1-inducible cells, Ca2+ dye fluorescence, FDSS; stronger effect = lower value; inhibition of EC80 agonist-evoked calcium signal. AID 624415, 2012; in the data active = activity change below about -50%; inconclusive = between about -30% and that limit;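 also: stimulus is agonist 54-4 at its EC80 concentration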
#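 TRPML1-DL cells, Tet-induced overnight (~16 h, 37 °C) at 1,500 cells/well, were loaded with Ca8 no-wash dye plus quencher for 45-90 min at room temperature. Compounds were pinned during FDSS kinetic reading; agonist 54-4 at EC80 (4 uM final) then added.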
# D3 antag – qHTS of D3 Dopamine Receptor Antagonist: qHTS; max response, negative = inhibition, %; AID 652054, 2013; D3R cells, DiscoveRx beta-arrestin luminescence, antagonist mode; stronger effect = lower value; 360,000 tested, 2.5% active; in the data active = max response below about -50%; inconclusive = no clear call, values can overlap the other calls
#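 Cells plated overnight at 1500 cells/well, then exposed to library compounds with dopamine controls for 90 minutes at 37 degrees C. DiscoveRx reagent added for 30–60 minutes at room temperature; luminescence read, quantitative HTS format.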
# DRD3 agonist – qHTS of D3 Dopamine Receptor Agonist: qHTS. D(3) dopamine receptor (Homo sapiens), P35462. D3R DiscoveRx beta-arrestin cells, luminescence, 90 min. max activation, %. 410,000 tested, 0.58% active. AID 652048, 2013; in the data active = max activation above about 30%
#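 Cells at 1500/well, incubated overnight, then treated with pinned compounds (dopamine as control) for 90 min at 37 degrees C. DiscoveRx reagent added for 30 - 60 minutes at room temperature; luminescence read.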
# Hits are given with their value; – = inactive; ? = inconclusive; · = no result shown.
SMILES,TRPML1 agonist,TRPML1 blocker,D3 antag,DRD3 agonist
COc1ccc(/C=C/c2nc(C#N)c(N3CCC(C(N)=O)CC3)o2)cc1OC,–,–,·,–
O=C(C1CCC(C(=O)N2CCc3ccccc32)CC1)N1CCc2ccccc21 (stereo not given),–,–,-59.0,–
CC1CC(=S)Nc2ccccc2S1 (stereo not given),–,–,-76.7,–
COc1ccccc1-c1nnc(NC(C)=O)s1,–,–,-88,–
C=CCn1c(Sc2ncc([N+](=O)[O-])s2)n[nH]c1=O,–,–,-80,–
CC(=O)c1ccc(NC(=O)CN2CCC(C(=O)c3ccc4c(c3)OCCO4)CC2)cc1,–,–,–,–
CCOc1ccc(NC(C)c2cc(Cl)ccc2O)cc1 (stereo not given),–,–,-52,–
COc1cc(C(=O)NCC(c2ccco2)N2CCCC2)ccc1OCc1ccc(Cl)cc1Cl (stereo not given),–,–,?,–
COc1ccc(-c2noc3c2-c2nc(-c4cccc(C)c4)sc2CC3)cc1,–,–,–,59.5
CCOC(=O)c1c(S(=O)(=O)NCC(=O)N(C)Cc2ccccc2)c(C)n(C)c1C,–,–,·,–
COc1ccc(C(=O)Nc2cc(C(=O)c3ccccc3)c(C)oc2=O)cc1,–,–,-62,–
COCCOC(=O)c1c(C)nc(SCC(=O)Nc2ccc(C)cc2)c(C#N)c1-c1ccco1,–,–,–,–
Cc1cc(C(=O)NCc2ccccc2)c2c(C)nn(-c3cccc(F)c3)c2n1,–,–,·,–
OCCN1CCN(C(=S)c2ccc(Cl)cc2)CC1,–,–,–,–
COc1ccccc1N=Nc1nc(-c2ccccc2)c(-c2ccccc2)[nH]1,–,–,-74.9,–
COCCCn1c(C(=O)NCCN2CCOCC2)cc2c(=O)n3cccc(C)c3nc21,–,–,-54,–
O=C(CS(=O)(=O)Cc1ccccc1)Nc1nc2c(s1)CCCC2,–,–,–,–
COc1ccc2c(c1OC)C(=O)OC2CC(=O)O (stereo not given),–,–,-54.5,–
OC1c2cc(Cl)cc(Cl)c2N=C2CCCN21 (stereo not given),–,·,-59,–
CCN(CC)CC(C)(C)C(=O)/C=C/c1ccc(/C=C/C(=O)C(C)(C)CN(CC)CC)cc1,–,–,-64,–
CN(C)c1ccc(C=Nc2cnc3ccccc3c2)cc1,–,·,·,·
Cc1ccccc1-c1nnc(CN2CCN(c3ccccn3)CC2)o1,–,–,·,50
Cc1ccccc1CN1CCN(CC2CC3C=CC2C3)CC1 (stereo not given),–,–,-65.8,–
C[C@H](O)[C@@H]1CN2CCc3c([nH]c4ccccc34)[C@@H]2C[C@@H]1N(C)C(=O)NC1CCCCC1,–,–,-58,–
Cc1cccc(N(CC(=O)N(C)Cc2ccccc2)S(=O)(=O)c2ccccc2)c1C,–,–,·,–
SMILES,TRPML1 agonist,TRPML1 blocker,D3 antag,DRD3 agonist
Cc1nn2c(=O)cc(COc3ccc(/C=C(\C#N)C(=O)Nc4ccc(F)cc4)cc3)nc2s1,–,–,·,78
CCN1C(=O)[C@H]2[C@@H](c3ccc(-c4ccc(C(C)=O)cc4)c(OC)c3)N[C@@](Cc3ccccc3)(C(=O)OC)[C@H]2C1=O,–,–,-59.3,–
COc1ccc(CN(C(=O)c2nsc(Cl)c2Cl)C(C(=O)NC2CCCC2)c2ccc(C)cc2)cc1 (stereo not given),–,–,–,–
CN(C)c1ccc2nc3ccc(=O)cc-3sc2c1,–,–,–,–
O=c1cc(CN2CCN(CCO)CC2)c2cc3c(cc2o1)CCC3,–,–,?,–
COc1ccc(Cl)cc1-c1cc(C(=O)NCC2CCCCC2)[nH]n1,–,·,-58,–
C=CC#CC1(O)CC(C)N(C)CC1C (stereo not given),–,–,-66.1,–
COc1ccc([N+](=O)[O-])cc1N(CC(O)CN1CCCCC1)S(=O)(=O)c1ccccc1 (stereo not given),–,–,–,–
CCCCCCCCCCCCCC(=O)Nc1ccc(/C=C/c2ccnc3ccccc23)cc1,–,·,·,·
CC1(C(=O)Nc2ccc3c(c2)OCCO3)CSCC(=O)N1CCCN1CCOCC1 (stereo not given),·,·,–,–
C=CCN1CCc2nc(N)sc2CC1,–,–,–,93
COc1cc(OC)cc(-n2nnnc2SCC(=O)NC2CCCC2)c1,–,–,-71.3,–
CC(C)(C)C(=O)OCOC(=O)C1N2C(=O)CC2S(=O)(=O)C1(C)C (stereo not given),·,·,·,–
CC1(C)CC(=O)C2=C(C1)OC(N)=C(C#N)C2c1cccc(OC(=O)c2ccco2)c1 (stereo not given),–,–,-90,–
Oc1ccc(N2CCN(CC(O)c3ccccc3)CC2)cc1 (stereo not given),–,–,–,–
CO[C@@H]1CN(C)C(=O)c2cc(NC(=O)NC3CCCCC3)ccc2OC[C@@H](C)N(CC2CCOCC2)C[C@@H]1C,·,·,-60,–
CO/N=C(/C(=O)N[C@@H]1C(=O)N2C(C(=O)O)=C(COC(N)=O)CS[C@H]12)c1ccco1,·,·,·,–
C=C1C=C(C(F)F)n2ncc(C(=O)NCc3ccc(OC)c(OC)c3)c2N1,–,·,·,·
COc1ccc2cc(/C=C/C(=O)N3CCN(CC(=O)N4CCCCCC4)CC3)ccc2c1,–,–,–,36
CC1(Oc2cccc(Cl)c2)CCN(Cc2ccc(OC(F)(F)F)cc2)C1 (stereo not given),–,·,–,–
Nn1c(SCC(=O)NC2CCCCC2)nnc1C1CC1,–,–,-62.5,–
CCOCCCNC(=S)NC1CC2CCC(C1)N2Cc1ccccc1 (stereo not given),–,–,-62.2,–
COc1ccc(NC(=O)NCCCN2CCc3ccccc3C2)cc1,–,–,-108,–
COc1ccc(CCNC(=O)c2cc(C)nc3c2c(C)nn3-c2ccc(C)cc2)cc1OC,–,–,·,–
CCSC1=N/C(=C\c2ccc(C(=O)O)cc2)C(=O)S1,–,–,–,–
SMILES,TRPML1 agonist,TRPML1 blocker,D3 antag,DRD3 agonist
O=C(NCCCN1CCN(c2ccccc2)CC1)Nc1ccccc1C(F)(F)F,–,–,?,30
C[C@H](C[C@H](O)[C@H]1OC1(C)C)C1=C2C[C@H](O)C3[C@@]4(C)CCC(=O)C(C)(C)C4CC[C@]3(C)[C@@]2(C)CC1 (stereo not given in full),–,–,–,–
C=CCSc1nnc(NC(=O)COc2ccccc2)s1,–,–,–,–
CSCCC(c1nnnn1C1CCCC1)N1CCN(C/C=C/c2ccccc2)CC1 (stereo not given),–,–,-78,–
CCCC(=O)Nc1ccc(NC(=O)Cc2ccccc2)cn1,–,–,–,–
CCC(CC)C(=O)Nc1ccc2nc(SCC(=O)N3CCOCC3)sc2c1,–,–,·,–

# From PubChem BioAssay
